From the supplement of paper PMC8253809

Legend:
Experiment in all cases: growth inhibition (% activity, log2 RLU normalised to DMSO / staurosporine); higher = more growth inhibition
Details in all cases: 33 µM
[1] = test system: DIPGX29 (H3.3 K27M diffuse intrinsic pontine glioma line)
Method in brief: (§1)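 The growth-inhibition value comes from CellTiter-Glo luminescence, log2-transformed, normalised per plate to % activity between solvent and positive control wells, and taken as the median over replicates. Treatment of pHGG cell lines and H9-derived neural stem cells with approved drugs was at a single final concentration of about 33 μM, in triplicate, for 7 days at 37 °C, 5% CO2.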

[2] = test system: DIPGX37 (H3.3 K27M diffuse intrinsic pontine glioma line)
Method in brief: as §1

[3] = test system: DIPGX7 (H3.3 K27M diffuse intrinsic pontine glioma line)
Method in brief: as §1

[4] = test system: DIPGX9 (diffuse intrinsic pontine glioma line)
Method in brief: as §1

[5] = test system: HGGX39 (paediatric high-grade glioma line)
Method in brief: as §1

[6] = test system: HGGX6 (H3.3 G34R paediatric high-grade glioma line)
Method in brief: as §1

[7] = test system: HNSC
Method in brief: as §1

[8] = test system: SUDIPGIV (diffuse intrinsic pontine glioma line)
Method in brief: as §1

[9] = test system: SUDIPGVI (diffuse intrinsic pontine glioma line)
Method in brief: as §1

[10] = test system: SUDIPGXIII (diffuse intrinsic pontine glioma line)
Method in brief: as §1

SMILES | growth inhibition [1] | growth inhibition [2] | growth inhibition [3] | growth inhibition [4] | growth inhibition [5] | growth inhibition [6] | growth inhibition [7] | growth inhibition [8] | growth inhibition [9] | growth inhibition [10]
CC(=O)OCC(=O)[C@@]1(O)CC[C@H]2[C@@H]3CCC4=CC(=O)C=C[C@]4(C)[C@H]3[C@@H](O)C[C@@]21C | 2.24% | 0.724% | 2.19% | 3.92% | 5.57% | 2.03% | 1.11% | 2.53% | -1.15% | 2.13%
CN(Cc1cnc2nc(N)nc(N)c2n1)c1ccc(C(=O)N[C@@H](CCC(=O)O)C(=O)O)cc1 | 1.2% | 1.21% | 2.57% | 0.922% | 3.95% | 1.8% | 2.32% | -0.562% | 3.38% | 0.468%
CS(=O)(=O)c1ccc([C@@H](O)[C@@H](CF)NC(=O)C(Cl)Cl)cc1 | 3.83% | -0.106% | 1.63% | 2.53% | 12.9% | 5.33% | 15.9% | 24.6% | 2.59% | 38%
COC(=O)C1=C(C)NC(C)=C(C(=O)OCCN2CCN(C(c3ccccc3)c3ccccc3)CC2)C1c1cccc([N+](=O)[O-])c1 (stereo not given) | 5.69% | 6.99% | 4.72% | 4.03% | 8.12% | 5.46% | 73% | 3.75% | 6.07% | 22%
CC1(C)S[C@@H]2[C@H](NC(=O)[C@H](NC(=O)N3CCNC3=O)c3ccccc3)C(=O)N2[C@H]1C(=O)O | -0.235% | 0.459% | -0.00643% | 0.298% | 1.59% | -0.0472% | -1.56% | -0.88% | -1.06% | -0.815%
CC(C)(C)CC(C)(C)c1ccc(O)c(Cc2ccc(Cl)cc2Cl)c1 | 1.52% | -4.36% | 1.89% | 0.915% | 0.861% | -1.71% | 13.3% | 3.83% | -0.854% | 3.25%
Cc1c(NC(=O)c2cccnc2)c(=O)n(-c2ccccc2)n1C | 2.04% | 3.56% | 2.88% | 1.83% | 2.64% | 2.09% | 2.9% | 1.6% | 5.52% | -1.54%
COc1cc2nc(N3CCN(C(=O)C4COc5ccccc5O4)CC3)nc(N)c2cc1OC (stereo not given) | 0.458% | 2.32% | 1.34% | 0.0132% | 2.47% | 1.58% | -0.951% | -3.82% | 1.52% | 2.13%
CCOC(=O)C1=C(C)NC(C)=C(C(=O)OCC)C1c1ccccc1/C=C/C(=O)OC(C)(C)C | 5.9% | -3.39% | 7.49% | 4.68% | 24.1% | 2.24% | 46.6% | 12.7% | 1.91% | 7.34%
C[C@@H](c1ncncc1F)[C@](O)(Cn1cncn1)c1ccc(F)cc1F | 0.619% | -0.0255% | 0.392% | 0.104% | 0.756% | -0.00667% | 1.22% | -1.27% | -1.71% | -0.404%
Cc1cc(-n2c(=O)[nH]c(=O)n(C)c2=O)ccc1Oc1ccc(SC(F)(F)F)cc1 | 1.92% | 4.99% | 3.64% | 1.95% | 4.82% | 2.18% | 5.28% | 2.64% | 4.98% | -0.649%
CCC(C)C1OC2(CCC1C)CC1CC(CC=C(C)C(OC3CC(OC)C(OC4CC(OC)C(O)C(C)O4)C(C)O3)C(C)C=CC=C3COC4C(O)C(C)=CC(C(=O)O1)C34O)O2 (stereo not given) | 3.13% | 0.396% | 1.82% | 2.33% | 3.17% | 15.6% | 27.4% | 0.217% | 3.51% | 47.6%
CC1CNc2c(cccc2S(=O)(=O)N[C@@H](CCCNC(=N)N)C(=O)N2CC[C@@H](C)C[C@@H]2C(=O)O)C1 (stereo not given in full) | 0.0741% | 1.59% | -1.49% | 0.277% | -0.0474% | -1.28% | 12.3% | 1.8% | 0.243% | -1.66%
CCN(CC)CCOC(=O)C1(C2CCCCC2)CCCCC1 | -1.15% | -1.5% | -1.55% | -2.17% | -2.47% | -0.591% | -1.91% | -0.751% | -0.615% | 0.956%
C[C@H](CS)C(=O)N1CCC[C@H]1C(=O)O | 0.445% | -0.171% | 1.27% | 1.57% | 1.84% | -1.72% | 2.42% | -0.14% | -0.111% | -0.989%
Cc1ccc(C(=O)c2cc(O)c(O)c([N+](=O)[O-])c2)cc1 | -4.7% | -1.02% | -1.81% | -2.4% | -1.44% | -3.36% | 0.397% | -4.56% | -2.71% | 1.37%
C[C@]12C=CC(=O)N[C@@H]1CC[C@@H]1[C@@H]2CC[C@]2(C)[C@@H](C(=O)Nc3cc(C(F)(F)F)ccc3C(F)(F)F)CC[C@@H]12 | -0.354% | -0.558% | -0.437% | 0.309% | 0.618% | 1.03% | -1.51% | -0.237% | -0.00919% | -0.463%
CCCc1cc(C(N)=S)ccn1 | -2.06% | -0.994% | -2.65% | -1.15% | -0.973% | 0.551% | -2.9% | -2.46% | -0.254% | 0.671%
C[C@@H]1CC(=O)NN=C1c1ccc(NN=C(C#N)C#N)cc1 | 1.15% | -0.996% | 1.39% | 4.28% | 4.26% | 2.45% | 5.57% | 5.05% | 1.51% | 0.449%
Cc1ncc([N+](=O)[O-])n1CCO | -0.678% | -1.76% | -1.15% | 0.881% | 1.6% | -4.16% | 22.3% | 0.605% | 0.0318% | -3.67%

SMILES | growth inhibition [1] | growth inhibition [2] | growth inhibition [3] | growth inhibition [4] | growth inhibition [5] | growth inhibition [6] | growth inhibition [7] | growth inhibition [8] | growth inhibition [9] | growth inhibition [10]
COc1ccc(-n2nc(C(N)=O)c3c2C(=O)N(c2ccc(N4CCCCC4=O)cc2)CC3)cc1 | -1.17% | -0.875% | 0.291% | 0.547% | 1.79% | 1.04% | -3.66% | -1.21% | 1.14% | 0.63%
CCCc1nn(C)c2c(=O)[nH]c(-c3cc(S(=O)(=O)N4CCN(C)CC4)ccc3OCC)nc12 | 0.246% | -4.11% | 0.899% | -0.0138% | 0.834% | -0.171% | 0.834% | -2.48% | 0.71% | -0.097%
CCOC(=O)c1ccc(C#Cc2ccc3c(c2)C(C)(C)CCS3)nc1 | 3.83% | -0.285% | 6.1% | 9.38% | 8.54% | 6.5% | 6.59% | 8.53% | 4.1% | 1.82%
CN1CCC[C@@H]1CCO[C@](C)(c1ccccc1)c1ccc(Cl)cc1 | 5.74% | 3.39% | 5.71% | 2.23% | 6.24% | 5.32% | 4.55% | 0.591% | 2.52% | 1.69%
CC(C)c1nc(CN(C)C(=O)N[C@@H](CCN2CCOCC2)C(=O)N[C@H](CC[C@H](Cc2ccccc2)NC(=O)OCc2cncs2)Cc2ccccc2)cs1 | 3.78% | 0.997% | 0.492% | 2.24% | 2.07% | 1.63% | 1.95% | -0.101% | 3.61% | -0.613%
CCOC(=O)CCC(=O)O[C@H]1[C@H](O[C@@H]2[C@@H](C)[C@H](O[C@H]3C[C@@](C)(OC)[C@@H](O)[C@H](C)O3)[C@@H](C)C(=O)O[C@H](CC)[C@@](C)(O)[C@H](O)[C@@H](C)C(=O)[C@H](C)C[C@@]2(C)O)O[C@H](C)C[C@@H]1N(C)C | -2.45% | -0.105% | 1.67% | -1.7% | -1.58% | -2.75% | 19.9% | -1.78% | -9.9% | 2.09%
CC(=O)OCC(=O)[C@H]1CC[C@H]2[C@@H]3CCC4=CC(=O)CC[C@]4(C)[C@H]3CC[C@]12C | -1.69% | -0.592% | -0.0117% | -0.0895% | 1.53% | -0.537% | -2.47% | -2% | -0.651% | 5.18%
CCCCC[C@H](O)/C=C/[C@H]1[C@H](O)CC(=O)[C@@H]1CCCCCCC(=O)O | 1.8% | 0.835% | 1.87% | 1.68% | 3.82% | 4.44% | 0.983% | 2.69% | 1.52% | 0.878%
CC(C)n1c(/C=C/[C@@H](O)C[C@@H](O)CC(=O)O)c(-c2ccc(F)cc2)c2ccccc21 | 4.64% | 0.671% | 6.29% | 6.39% | 18.7% | 10.2% | 26.9% | 26.2% | 0.023% | 3.96%
CCN[C@H]1C[C@H](C)S(=O)(=O)c2sc(S(N)(=O)=O)cc21 | 1.81% | -1.68% | 1.05% | 0.778% | 2.3% | 0.627% | 4.56% | -0.668% | 4.36% | 0.067%
Nc1nc(Cl)nc2c1ncn2[C@H]1C[C@H](O)[C@@H](CO)O1 | 18.6% | 8.52% | 14.4% | 39.6% | 16.4% | 14.2% | 55.2% | 41.7% | 5.86% | 17%
N#Cc1c(N(CC(=O)O)CC(=O)O)sc(C(=O)O)c1CC(=O)O | -0.0468% | -1.11% | -0.504% | 1.29% | 1.34% | -1.45% | 27.7% | 1.52% | 0.043% | -2.77%
CCN(CC)CCOCCOC(=O)C(CC)(CC)c1ccccc1 | 7.78% | 4.64% | 14.3% | 2.65% | 9.22% | 10.7% | 6.61% | 2.41% | 4.8% | -0.0734%
CC(=O)NS(=O)(=O)c1ccc(NC(=O)c2ccccc2C(=O)O)cc1 | -1.87% | -0.137% | -3.14% | -1.16% | -2.19% | -0.75% | -2.78% | -2.4% | -1.59% | -0.151%
NCCC(O)(P(=O)(O)O)P(=O)(O)O | 0.943% | 2.91% | 2.33% | 0.0373% | 2.9% | 1.86% | 2.52% | 1.34% | 2.52% | 0.475%
O=c1[nH]c(=O)n(C2CCCO2)cc1F (stereo not given) | -0.615% | 0.56% | -0.536% | -0.0713% | 1.51% | -0.669% | -0.796% | -1.49% | -0.356% | -6.49%
COC(=O)C1=C(C)NC(C)=C(C(=O)OC(C)C)C1c1cccc2nonc12 (stereo not given) | -2.46% | -3.83% | 1.18% | -3.89% | -6.2% | -4.5% | -4.73% | -4.11% | -12.6% | 3.66%
CC(C[N+](C)(C)C)OC(N)=O (stereo not given) | -2.19% | 0.0509% | -1.77% | 0.0426% | -1.35% | -2.06% | -4.04% | -1.69% | -2.52% | 0.126%
COc1ccc2cccc(CCNC(C)=O)c2c1 | -3.08% | -0.948% | -1.76% | -2.3% | -1.63% | -4.45% | -2.84% | -2.11% | -2.45% | -0.361%
CN(C)C(=O)C(CCN1CCC(O)(c2ccc(Cl)cc2)CC1)(c1ccccc1)c1ccccc1 | 11.2% | 3.96% | 9.47% | 0.4% | 13.9% | 9.1% | 81.6% | 7.8% | 3.43% | 9.15%
